Test [1] is described as follows: qHTS profiling for inhibitors of Plasmodium falciparum proliferation (AID 504749).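 For activity, negative = inhibition: 0% = DMSO vehicle and full inhibition = artemisinin control.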 Note: nearly all actives have a fitted effect of over 60% in size. Particulars: P. falciparum in erythrocytes, SYBR Green DNA, 72 h. An outline of the steps:
(§1)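 Fluorescence of SYBR Green-bound parasite DNA, read at 485/535 nm, served as the growth measure. Infected erythrocytes were cultured with compound 72 h; artemisinin (0.29 uM) and DMSO wells defined the normalization range.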

The subject of a further test is 3D7. The description is as above. Particulars: P. falciparum in erythrocytes, SYBR Green DNA, 72 h; series mostly up to 28.7 µM. The essentials:
as §1

For a further test, the system named is 7G8. Described as above. The settings on record: P. falciparum in erythrocytes, SYBR Green DNA, 72 h; series mostly up to 28.7 µM. The essentials: as §1
The next test has as its system AA1029. Described as above. The settings on record: P. falciparum in erythrocytes, SYBR Green DNA, 72 h; series mostly up to 28.7 µM. An outline of the steps: as §1
A further test concerns AS120. Described as above. Particulars: P. falciparum in erythrocytes, SYBR Green DNA, 72 h; series mostly up to 28.7 µM. An outline of the steps: as §1
In the next test the test system is ATS189. The test is described as above. The settings on record: P. falciparum in erythrocytes, SYBR Green DNA, 72 h; series mostly up to 28.7 µM. The essentials: as §1
The subject of a further test is ATS95. The test is described as above. Particulars: P. falciparum in erythrocytes, SYBR Green DNA, 72 h; series mostly up to 28.7 µM. An outline of the steps:
as §1

In the next test the test system is C2A. Described as above. The settings on record: P. falciparum in erythrocytes, SYBR Green DNA, 72 h; series mostly up to 28.7 µM. An outline of the steps: as §1
[2] abbreviates: at 28.7 µM (top of the series), parasite line A.
Where [3] appears, read: at 28.7 µM (top of the series), parasite line B.
The mark [4] stands for this setting: at 12.8 µM (top of the series), parasite line A.
Setting [5] is: at 12.8 µM (top of the series), parasite line B.

Inconclusive results are not listed. A number with no mark means an inactive call. The source made the active and inactive calls. Calls come from the whole dose curve; as a rule, active = well fitted inhibition curve with a large enough effect; inconclusive = small, poorly fitted or top-dose-only effect; inactive = flat fitted curve, though single readings scatter. Peptide text beside a SMILES is read from it.
Potency is the fitted concentration of half-maximal effect.

For `CCCCC/C=C\C/C=C\CCCCCCCC(=O)O`, the activity, negative = inhibition is 6.83% in test [1] (setting [2]) and 5.9% in test [1] (setting [3]). For the same compound, the Potency entry with 3D7, in the test on 7G8, in the test on AA1029, in the test on AS120, with ATS189 and with ATS95 was “inactive” throughout. For the same compound, the Potency result with C2A is “inactive”.

Regarding `CC(=O)N[C@@H](CC(=O)O)C(=O)N[C@@H](CCC(=O)O)C(=O)O` (Ac-Asp-Glu-OH), the activity, negative = inhibition in test [1] (setting [2]) is 24.6%; in test [1] (setting [3]) it was 14.8%. Moreover, the Potency entry in the test on 3D7, in the test with 7G8, with AA1029, in the test with AS120, in the test on ATS189 and in the test with ATS95 was “inactive” throughout. The Potency result in the test on C2A was “inactive”.

With `CC1(C)S[C@@H]2[C@H](NC(=O)[C@@H](NC(=O)N3CCNC3=O)c3ccccc3)C(=O)N2[C@H]1C(=O)O`, the activity, negative = inhibition in test [1] (setting [4]) was 9.18%; in test [1] (setting [5]) it was -0.988%. In addition, the Potency entry in the test on 3D7, with 7G8, in the test on AA1029, with AS120, in the test with ATS189 and with ATS95 was “inactive” in each case. Also, in the test with C2A, the Potency result was “inactive”.

For `O=C(O)c1cc(O)c2c(c1)[O][Bi][O]2`, the activity, negative = inhibition in test [1] (setting [2]) is -9.75%; in test [1] (setting [3]), 14.4%. Moreover, the Potency result with 3D7, in the test on 7G8, with AA1029, in the test on AS120, with ATS189 and in the test with ATS95 was “inactive” throughout. Also, the Potency entry in the test on C2A is “inactive”.

On to `CCOC(=O)C1=CC2(CC)CCCN3CCc4c(n1c1ccccc41)C32` (configuration not stated), for which the Potency is 11200 nM (active) in test [1] (parasite line A); 7940 nM (active) in test [1] (parasite line B); 8910 nM (active) in the test with 3D7; 5620 nM (active) in the test on 7G8; 11200 nM (active) in the test on AA1029; 11200 nM (active) in the test on AS120. The Potency with ATS189 was 8910 nM (active); in the test on ATS95, 11200 nM (active); with C2A it was 10000 nM (active).

Regarding `O=C(O)CCC(=O)C(=O)O`, the figures for the activity, negative = inhibition in test [1] (setting [2]) and in test [1] (setting [3]) were 2.78% and 9.14%, respectively. Further, the Potency result in the test on 3D7, in the test with 7G8, in the test on AA1029, in the test with AS120, in the test on ATS189 and with ATS95 was “inactive” each time. In addition, the Potency entry in the test on C2A is “inactive”.

`CCOC(C)=O`: the activity, negative = inhibition in test [1] (setting [2]) is 0.182%; in test [1] (setting [3]), 7.53%. The Potency result with 3D7, in the test on 7G8, with AA1029, with AS120, in the test with ATS189 and in the test with ATS95 was “inactive” each time. In addition, the Potency result with C2A is “inactive”.

Consider `CCCCCCCCCCCC[n+]1ccc2ccccc2c1`, for which the Potency is 794 nM (active) in test [1] (parasite line A); 501 nM (active) in test [1] (parasite line B); 1120 nM (active) with 3D7; 316 nM (active) with 7G8; 1260 nM (active) in the test on AA1029; 1410 nM (active) with AS120. For the same compound, the figures for the Potency with ATS189, in the test with ATS95 and in the test on C2A were 1000 nM (active), 2000 nM (active) and 708 nM (active), respectively.

`CCCCCC(CC)COC(=O)CC(C(=O)OCC(CC)CCCC)S(=O)(=O)O` (configuration not stated): the activity, negative = inhibition in test [1] (setting [2]) is 7.28%; in test [1] (setting [3]) it was 3.54%. Further, the Potency entry in the test with 3D7, in the test with 7G8, with AA1029, with AS120, with ATS189 and in the test on ATS95 was “inactive” throughout. In addition, the Potency entry in the test on C2A is “inactive”.

Take `Nc1ncnc2c1ncn2[C@@H]1O[C@H](COP(=O)(O)OP(=O)(O)OP(=O)(O)O)[C@@H](O)[C@H]1O`: the activity, negative = inhibition in test [1] (setting [2]) was 19.4%; in test [1] (setting [3]), 9.47%. For the same compound, the Potency result in the test with 3D7, in the test with 7G8, with AA1029, in the test on AS120, in the test on ATS189 and in the test with ATS95 was “inactive” each time. Moreover, in the test with C2A, the Potency result was “inactive”.

With `CO[C@H]1C[C@@H]2CC[C@@H](C)[C@@](O)(O2)C(=O)C(=O)N2CCCC[C@H]2C(=O)O[C@H]([C@H](C)C[C@@H]2CC[C@@H](OCCO)[C@H](OC)C2)CC(=O)[C@H](C)/C=C(\C)[C@@H](O)[C@@H](OC)C(=O)[C@H](C)C[C@H](C)/C=C/C=C/C=C/1C`, the Potency was 2240 nM (active) in test [1] (parasite line A); 1120 nM (active) in test [1] (parasite line B); 1780 nM (active) in the test on 3D7; 1120 nM (active) in the test with 7G8; 1410 nM (active) in the test with AA1029; 1120 nM (active) in the test with AS120. In addition, the Potency is 1260 nM (active) in the test with ATS189, 2000 nM (active) with ATS95 and 3160 nM (active) in the test on C2A.

With `CC[N+](C)(C)Cc1ccccc1Br`, the values for the activity, negative = inhibition in test [1] (setting [4]) and in test [1] (setting [5]) were 3.25% and 6.79%, respectively. Moreover, the Potency entry in the test with 3D7, with 7G8, in the test on AA1029, in the test with AS120, in the test with ATS189 and in the test with ATS95 was “inactive” each time. Moreover, in the test with C2A, the Potency result was “inactive”.

On to `C[C@]12CCC(=O)C=C1CC[C@@H]1[C@@H]2[C@@H](O)C[C@@]2(C)[C@H]1CC[C@]2(O)C(=O)COP(=O)(O)O`, for which the activity, negative = inhibition was 1.99% in test [1] (setting [2]) and -7.41% in test [1] (setting [3]). Further, the Potency result with 3D7, in the test with 7G8, in the test on AA1029, in the test on AS120, with ATS189 and with ATS95 was “inactive” each time. The Potency result with C2A is “inactive”.

The values above are taken from PubChem BioAssay (NCATS).
